Bioassay records as filed in PubChem.
MLLE-PAM2 inh: inhibitors of PABP1 MLLE–PAM2 peptide binding, primary screen, biochemical, fluorescence polarization, FITC-PAM2, GST-MLLE. Polyadenylate-binding protein 1 (Homo sapiens), P11940. inhibition, % at 20 µM. 0.36% of 360,000 active. AID 588489, 2011; in the data active = inhibition above about 35%, passing the limit was not always enough;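 also: plate controls were DMSO wells with GST-MLLE for no effect and wells lacking GST-MLLE protein for full effect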
PABP polyA inh: PABP poly(A) RNA binding inhibitors, primary screen, biochemical, fluorescence polarization, uHTS. inhibition, % at 35 µM. 1% of 290,000 active. AID 2014, 2009;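 also: calls also rest on retests at 20 µM and on dose response follow-up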
eIF4H FP inh: human eIF4H binding inhibitors, primary screen, translation initiation inhibitor project, biochemical, uHTS, fluorescence polarization. inhibition, % at 35 µM. 0.94% of 290,000 active. AID 2012, 2009. eIF4H fluorescence polarization binding assay;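 also: calls also rest on retests at 20 µM and on dose response follow-up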
eIF4E 4G PPI: eIF4E–eIF4G protein interaction inhibitors, primary screen, biochemical, uHTS, TR-FRET, eIF4GI fragment | inhibition, % at 21.7 µM | 0.37% of 220,000 active | TR-FRET eIF4E-eIF4GI(517-606) binding, 2 h;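 active = inhibition above about 30%, limit read from the data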;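 also: 0% = full FRET control wells and 100% = background wells lacking eIF4GI fragment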
PERK inhibitor: block of dimerizer-induced PERK translation repression, primary screen, PERK inhibitor project, CHO PERK-DD cells, SEAP luminescence, HTS | Eukaryotic translation initiation factor 2-alpha kinase 3 (Homo sapiens), Q9NZJ5 | CHO PERK-DD fusion, SEAP luminescence translation reporter | inhibition, % at 5.6 µM | 0.17% of 220,000 active;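 active = inhibition above the mean inhibition of all tested compounds plus 3 SD, set separately per screening campaign, cut at about 2.9% in these data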;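 also: PERK kinase domain activated by AP20187 dimerizer at 100 nM; 0% = DMSO with dimerizer and 100% = rapamycin at 8.4 µM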
Active calls of the source: *; ? = inconclusive; . = not tested or not shown; [ ] = remark or other dose. Only some compounds are listed: those with a hit (about 1.6% of all), similar ones and a draw of the others. Unless noted, no rule for the calls is given here.

SMILES | MLLE-PAM2 inh | PABP polyA inh | eIF4H FP inh | eIF4E 4G PPI | PERK inhibitor
CCOC(=O)CNC(c1ccccc1)c1cc(Br)ccc1NC(=O)OCC (stereo unspecified) | 0 | 55* | 104* | 11 | -1
COc1cccc2c1OCC(C(=O)O)C2 (stereo unspecified) | -4 | -3 | 32 | 1 | 1
O=C1C=C(O)CC(c2ccco2)C1 (stereo unspecified) | -1 | 77* | 104* | 7 | 1
CCOC(=O)c1cc2sc(C)cc2n1CCCN1C(=O)c2ccccc2C1=O | 18 | -7 | -9 | 3 | 0
CCN(CC)c1ccc(/C=N/NC(=O)c2ccc3nc[nH]c3c2)cc1 | 1 | -4 | -3 | 87* | 1
CC(=O)C1=C(O)C(=O)N(C)C1c1ccccc1[N+](=O)[O-] (stereo unspecified) | 39* | 0 | -17 | 1 | 0
CC(C)Oc1cccc(C(=O)C2CCCN(Cc3ccc(Oc4ncccn4)cc3)C2)c1 (stereo unspecified) | 0 | -6 | -10 | 3 | 0
Cc1cc(C)n2nc3ccccc3c2n1 | 13 | -5 | 106 | -2 | 1
O=C(CSc1nnc(SCc2ccccc2)s1)N/N=C/C=C/c1ccco1 | -102 | 6 | 94* | 23 | 2
CCOc1ccc(S(=O)(=O)NCCC(=O)NCC2(N3CCCCC3)CCCCC2)cc1 | -7 | 51* | 94* | . | .
Cc1ccccc1NC(=O)CSc1[nH]c(=O)cc(C)c1C#N | -43 | 52* | 22* | 4 | 1
O=C(CNC(=O)c1ccccc1)N/N=C/C=C/c1ccccc1 | 2 | -7 | -7 | . | .
COCC(=O)Nc1sc2c(c1C(=O)OC)CCC(C)C2 (stereo unspecified) | 0 | -8 | -7 | 3 | 1
O=C(O)c1ccccc1SCc1cn2cc(Cl)ccc2n1 | 6 | 6 | -1 | 0 | 2
Cc1ccc(NC(=O)CN2C(=O)N/C(=C/c3cccn3-c3ccc(C(=O)O)cc3)C2=O)cc1 | -12 | -8 | 88 | 34* | 0
O=C(CSc1nnc(Cc2cc(=O)[nH]c(=O)[nH]2)n1-c1ccc(Cl)cc1)NC1CCCC1 | 31 | 65* | 62* | -9 | 2
O=C(NC(=S)NC(CO)Cc1ccccc1)c1ccc(F)cc1 (stereo unspecified) | 33* | -3 | 2 | . | .
O=C(CSc1ncnc2ccccc12)Nc1cccc(S(=O)(=O)N2CCOCC2)c1 | -9 | -16 | -5 | -3 | -1
NCCCC[C@@H](C(=O)N1CCNCC1)n1cc(CN)nn1 | -6 | . | . | . | .
CCCC(=O)NC1=C(Cl)C(=O)c2ccccc2C1=O | 42* | . | . | . | .
COC(=O)c1c(NC(=O)CC2Nc3cc(C)c(C)cc3NC2=O)sc(C)c1C (stereo unspecified) | -72 | 0.2* | 86* | -4 | 1
N#C/C(=C\c1ccncc1)c1nc2ccccc2o1 | -18 | -5 | 1 | 96* | 1
COc1ccc(CCNC(=O)c2ccc3c(=O)n(Cc4ccco4)c(=S)[nH]c3c2)cc1OC | -29 | 22* | 73* | -13 | 1
CN(C(=O)CN1C(=O)NC2(CCc3ccccc32)C1=O)C1CCCCC1 (stereo unspecified) | -14 | . | . | . | .
O=C(NC(=S)Nc1ccccc1Cl)C1CC1 | 41* | 7 | 2 | . | .
SMILES | MLLE-PAM2 inh | PABP polyA inh | eIF4H FP inh | eIF4E 4G PPI | PERK inhibitor
CCOc1ccc2nc(SCC(=O)c3cccs3)sc2c1 | -34 | -2 | -7 | -1 | 2
CCOC(=O)C1CCN(c2c(NCCCN(CC)Cc3ccccc3)c(=O)c2=O)CC1 | 3 | -1 | -5 | 4 | 1
COc1ccc(OCC(=O)N/N=C/c2ccc(O[C@@H]3O[C@H](CO)[C@@H](O)[C@H](O)[C@H]3O)cc2)cc1 | -1 | -2 | -2 | -2 | 3.4*
COc1ccccc1C(=O)Nc1ncc2c(n1)CC(c1ccco1)CC2=O (stereo unspecified) | 7 | 37* | 74* | -3 | 0
COc1ccc(NC(=O)c2noc3c2CCC3)cc1 | 3 | 52* | 107* | 12 | -1
Cc1cc2ccccc2n1CCNC(=O)C(C)(C)C | 18 | 4 | 8 | 1 | .
O=C1NC(c2ccc3c(c2)OCO3)Nc2ccccc21 (stereo unspecified) | -8 | -6 | 8 | 5 | 2
O=C1NCC(COc2cccc3ccccc23)O1 (stereo unspecified) | -2 | -2 | -6 | -1 | 3.1*
COc1ccc(NS(=O)(=O)c2cccc(C(=O)N/N=C(\C)c3ccncc3)c2)cc1 | -4 | 0 | -6 | -5 | 1
CC(/C=N/NC(=O)Cc1cccs1)=C\c1ccccc1 | 20 | -3 | -13 | 0 | -1
C#CCOCCOCCOCCNc1nc(N2CCN(C(=O)[C@H]([C@@H](C)CC)n3cc([C@@H](N)CC(C)C)nn3)CC2)nc(N2CCN(C(=O)[C@H](CCCCN)n3cc([C@@H](N)CC(C)C)nn3)CC2)n1 | . | 49* | 55* | 3 | 1
CCN1C(=O)c2ccc(C(=O)Nc3cccc(C(=O)O)c3)cc2C1=O | -8 | -1 | -1 | . | .
Cc1nc(C)c(Oc2cccc(C(F)(F)F)c2)c(=O)[nH]1 | 16 | -1 | -2 | -5 | 2
CC(C)(C)NC(=O)NC(=O)CN1CCN(c2ccccc2)CC1 | -2 | 5 | -4 | 3 | 1
Cc1cc(CSc2ccccc2)ccc1NC(=O)c1cccc([N+](=O)[O-])c1 | -3 | -6 | -4 | 72*[fluorescence artefact?] | 1
Cc1ccn2cc(CC(=O)O)nc2c1 | 18 | 43* | ? | 8 | -1
COc1cccc(C2CC(c3ccccc3C)n3nc(N)nc3N2)c1 (stereo unspecified) | -9 | -11 | -10 | -1 | 1
N#Cc1ccccc1S(=O)(=O)N1CCN(C(=O)Cc2n[nH]c(=O)c3ccccc23)CC1 | 2 | . | . | . | .
COc1cc2c(cc1OC)C(c1ccccc1Cl)N(C)CC2 (stereo unspecified) | 7 | 11 | 2 | . | .
CSc1ccccc1C(=O)C1CCCN(C(=O)c2cc(C(C)C)no2)C1 (stereo unspecified) | 6 | 0 | 6 | 1 | 0
O=C(NC(Sc1ccc(Cl)cc1)C(=O)O)c1ccccc1 (stereo unspecified) | 40* | . | . | . | .
CC(=O)N(C(C)=O)c1c(N2CCOCC2)c2ccccc2oc1=O | -9 | 0 | -3 | -11 | 1
CN(C(=O)c1ccc2c(=O)n3c(nc2c1)CCCCC3)c1ccccc1Cl | 2 | 0 | -1 | 5 | -2
O=C(O)c1ccc2c(c1)[C@@H]1C=CC[C@@H]1[C@H](c1ccccn1)N2 | 42* | . | . | . | 1
CCCC(=O)NC(NC(=S)Nc1ccc(S(N)(=O)=O)cc1)C(Cl)(Cl)Cl (stereo unspecified) | 28 | 6 | -5 | -1 | 0
COc1cccc(OC)c1C(=O)N1CCN(Cc2ccncc2)CC1 | 9 | -3 | -24 | 1 | 1
